Screening data as filed in PubChem.
KB-V1 MDR tox – qHTS assay for MDR1-selective chemotherapeutics: Primary screen using the drug-selected MDR subline cells KB-V1 | Potency, µM (top dose mostly 46.1 µM), actives largely listed as cytotoxic | KB-V1 MDR cells viability, CellTiter-Glo, 72 h | AID 1347076, 2019 | 3.4% of 400,000 active; note: potency is the fitted concentration of half-maximal effect; % is set by controls: 0 for no effect and ±100 for the full control effect; nearly all actives have a fitted effect of over 60% in size
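KB-V1 MDR subline cells in DMEM (phenol-red free, 10% FBS) exposed to compounds in qHTS concentration series for 72 h at 37 degrees C. Viability read by CellTiter-Glo luminescence; concentration-effect curves fitted after normalization and correction.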
KB-3-1 cytotox – qHTS assay for MDR1-selective chemotherapeutics: Primary screen using the parental adenocarcinoma cell KB-3-1; KB-3-1 viability, CellTiter-Glo ATP luminescence, 72 h; Potency, µM (doses to about 46.1 µM), hits mostly cytotoxic; 1.4% of 400,000 active; AID 1347075, 2019; note: potency is the fitted concentration of half-maximal effect; % is set by controls: 0 for no effect and ±100 for the full control effect; nearly all actives have a fitted effect of over 60% in size
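Cytotoxicity in the drug-sensitive parental line KB-3-1 was scored as loss of CellTiter-Glo luminescence following 72 h incubation with compound. Values come from curve fitting of normalized concentration-response data.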
MCF10A rereplic – A quantitative high throughput screen for small molecules that induce DNA re-replication in MCF 10a normal breast cells; MCF 10A DNA re-replication, Hoechst nuclear intensity, 48 h; Potency, µM (titrated, usually from 46.1 µM), for inactives: top-dose activity, positive = re-replication, actives largely listed as activators; 2.9% of 350,000 active; AID 624296, 2012; note: potency is the fitted concentration of half-maximal effect; % of control where 0% means no effect; nearly all actives have a fitted effect of over 50% in size
IL1B secr inh – qHTS for Inhibitors of Inflammasome Signaling: IL-1-beta AlphaLISA Primary Screen | 4.7% of 360,000 active | activity change, % at 57.5 µM | AID 743279, 2014 | THP-1 LPS/ATP IL-1B secretion, AlphaLISA, 16 h; active compounds read low; in the data active = activity change below about -50%; inconclusive = mostly about -30% to -49%; note: % is set by controls: 0 for no effect and ±100 for the full control effect
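Secreted IL-1B measured by AlphaLISA bead assay after 16 h compound exposure of THP-1 cells; compounds (final up to 57.5 uM) added 1 h before LPS (250 ng/mL) and ATP (1.25 mM) stimulation; lower signal means less secretion.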
SW480 rereplic – A quantitative high throughput screen for small molecules that induce DNA re-replication in SW480 colon adenocarcinoma cells | SW480 DNA re-replication, Hoechst DNA content imaging, 48 h | Potency, µM (highest dose often 46.1 µM), for the others: at the top dose re-replication activation, usual class: activators | 1.8% of 340,000 active | AID 624297, 2012; note: potency is the fitted concentration of half-maximal effect; % of control where 0% means no effect; nearly all actives have a fitted effect of over 55% in size
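First, 250 cells per well were seeded. Next, compound or vehicle (23 nL) was pinned in, plates sat 48 hr at 37 C. Finally Hoechst was added for 40 min before fluorescence scanning.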
* marks the source's active call; other numbers are inactive results; i = inactive; ? = inconclusive; . = no result shown; [ ] = another dose, or the depositor's remark. Compounds with a hit are over-represented: about 9.9% of the library has one in this group of screens. Unless noted, calls come from the whole dose curve; as a rule, active = well fitted curve in the direction sought with a large enough effect; inconclusive = small, poorly fitted or top-dose-only effect, or another doubt; inactive = no such curve, though single readings can be large; an effect the other way counts as inactive or inconclusive.

SMILES	KB-V1 MDR tox	KB-3-1 cytotox	MCF10A rereplic	IL1B secr inh	SW480 rereplic
CN(C)CC(CCCCC(CN(C)C)C(=O)c1ccccc1)C(=O)c1ccccc1 (stereo not drawn)	i	?	?	-72*	10µM*
O=C(NCc1ccc(Cl)cc1)C1CCN(S(=O)(=O)c2ccc(F)cc2)CC1	?	i	11%	-64*	?
C=C1c2cccc(O)c2C(O)=C2C(=O)[C@@]3(O)C(O)=C(C(N)=O)C(=O)[C@@H](N(C)C)[C@@H]3[C@@H](O)[C@H]12	.	.	-2%[20.6 µM]	.	?
Cc1cc(C(=O)NCCc2ccc(S(=O)(=O)NC(=O)NN3CCCCCC3)cc2)no1	.	.	12%	.	2%
CCCN(C(=O)CCl)C1=CCCCC1	i	?	16%	-87*	21%
CCOC(=O)CSc1n[nH]c(NS(=O)(=O)c2ccccc2C(F)(F)F)n1	i	i	-2%	-77*	16%
CN(C)Cc1c(O)ccc2cc(-c3nc4ccccc4n3C)c(=O)oc12	i	i	5.8µM*	28	3.7µM*
COc1ccccc1NC(=O)CCSc1nc(C)cs1	i	i	-2%	-5	-11%
O=Cc1ccc2[nH]ccc2c1	i	i	.	.	.
Cn1nc(C(F)(F)F)c(-c2ccc(F)cc2)c1NC(=O)c1ccco1	i	i	-2%	21	-4%
COc1cccc(C(c2c(NC(=O)c3ccco3)sc(C)c2C)N2CCOCC2)c1 (stereo not drawn)	?	23µM*	21µM*	3	9%
Clc1nc2ccccc2cc1/C=N/Nc1nc2ccccc2[nH]1	i	i	-13%	23	2%
O=C(Nc1cccc(-c2nc3ccccc3s2)c1)c1cc(-n2cnnc2)ccc1Cl	i	?	?	?	?
C=CCn1c(SCc2ccc(Br)cc2F)nc2cc(C(=O)O)ccc2c1=O	i	i	?	10	-1%
CNC[C@@H](C)NC[C@@H](Cc1ccccc1)NCCc1ccccc1	i	?	-35%	?	0.37µM*
O=C1NC2(CCCCC2)C(=O)N1CC(=O)N1CCc2ccccc21	i	i	-28%	10	9%
O=C(CC1NCCc2ccccc21)Nc1ccc(Oc2ccccc2)cc1 (stereo not drawn)	?	i	?	-153*	?
COc1cc(Cn2c3ccc(NC(=O)CCc4ccc(O)cc4)cc3c(=O)n2C)ccc1F	i	5.8µM*	.	0	.
O=C(NC1CCCCCC1)c1cccc(COCC(F)(F)F)c1	23µM*	i	-2%	-7	-4%
COc1cccc(-c2csc(N3CCN(C(=S)Nc4ccccc4Cl)CC3)n2)c1	i	i	-3%	-9	0%
Cc1ccc(NC(=O)C(c2ccccc2)c2ccccc2)c(O)c1	i	i	5%	-56*	-32%
COc1ccc(N=CC=C2OC(C)(C)C(C)(C)O2)cc1OC	i	i	9%	5	-25%
CCOc1ccc(-c2nn3c(-c4cc(-c5ccccc5)n[nH]4)nnc3s2)cc1	i	?	.	.	.
Cc1csc(C(C)N(C)C(=O)c2ccc(OC3CCN(Cc4ccccn4)CC3)cc2)n1 (stereo not drawn)	?	i	-5%	i	-7%
Cc1cc(C(=O)CSc2nc3ccc(Cl)cc3[nH]2)c(C)n1Cc1ccco1	21µM*	i	?	12	-6%
SMILES	KB-V1 MDR tox	KB-3-1 cytotox	MCF10A rereplic	IL1B secr inh	SW480 rereplic
COc1ccc(CCNC(=S)N2CCC(Cc3ccccc3)CC2)cc1OC	15µM*	?	?	-8	-2%
Nc1ncnc2c1ncn2[C@@H]1O[C@H](C(=O)NCC2CCN(Cc3ccccc3)CC2)[C@@H](O)[C@H]1O	i	i	.	12	.
O=C(NCc1ccccc1)c1cccc(COc2cc(Cl)ccc2Cl)c1	21µM*	i	27%	-9	?
COc1cc(C(=O)Nc2cc(-c3ccccc3)[nH]n2)cc(OC)c1OC	18µM*	?	27%	23	11%
COC(=O)c1ccc(C(=S)NCC2(N(C)C)CCCCC2)cc1	?	i	-8%	19	5%
CCOC(=O)[C@]12CCC=C1N(Cc1ccc(Cl)cc1Cl)C(=O)[C@H](CC(=O)N1CCOCC1)C2	i	i	.	-7	.
COc1ccc(C2=NN(C(=O)CSc3nc4ccccc4s3)C(c3ccc(F)cc3)C2)cc1 (stereo not drawn)	12µM*	?	3%	-6	6%
COc1cccc(-c2nc(N3CCN(C)CC3)c3ccccc3n2)c1O	?	i	?	-98*	22%
COc1ccc(N2CCN(c3ccnc4cc(Cl)ccc34)CC2)cc1	?	i	?	-56*	3%
COC(=O)CCN1CCc2cc(N=Nc3ccc([N+](=O)[O-])cc3)ccc21	i	i	-4%	-10	-2%[9.22 µM]
O=C1/C(=C/c2cccnc2)SC(=S)N1N1CCOCC1	i	i	1%	26	-3%
CCOc1ccccc1C(=O)OCC(=O)Nc1cccc(S(=O)(=O)NC2=NCCCCC2)c1	i	i	2%	4	-9%
Cc1ccc(NC(=S)N2CCC(c3nc4ccccc4s3)CC2)cc1C	i	i	-2%	-65*	-5%
COc1cc(/C=C2\SC(=S)N(CCC(=O)Nc3cccc(O)c3)C2=O)cc(OC)c1OC	i	i	?	-98*	-3%
COc1ccccc1NC(=O)c1coc(=O)c(Br)c1	i	i	?	?	?
CCOC(=O)c1c(CSC(=N)N)n(C)c2cc(Br)c(OC(C)=O)cc12	i	i	-4%	-102*	-57%
O=C(CCc1nnc(CCCc2ccccc2)o1)NCCCC1CCCC1	i	i	7%	-23	-17%
CCOC(=O)C1CCCN(C(=O)c2cc3c(-c4cccc(OC)c4)nn(C)c3s2)C1 (stereo not drawn)	6.5µM*	?	6.5µM*	-8	?
COc1ccc(-c2cn(-c3ccc(C)cc3C)c(=O)[nH]2)cc1OC	i	?	6%	-2	-9%
COc1ccc(Cl)cc1N=C1NC(=O)CC(C(=O)Nc2ccccc2C(F)(F)F)S1 (stereo not drawn)	?	i	.	.	.
